In assay [1] the test system is Sodium/Iodide Symporter (NIS), SLC5A5 (gene 6528). Kind of assay: CPHEA_Stoker_NIS_Inhibition_RAIU: CPHEA's Radioactive Iodide Uptake (RAIU) Assay for Sodium/Iodide Symporter (NIS) Inhibition, Stoker and Laws Labs (AID 2283841). In short, it runs like this:
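Iodide uptake read as CPM of intracellular 125I (final 329 pM) after 2 h room-temperature exposure in HEPES-buffered HBSS, pH 7.4. Human NIS-expressing HEK293T cells; six concentrations 0.001–100 uM, 0.5% DMSO, normalised to DMSO wells.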

The nature of assay [2]: CPHEA_Stoker_NIS_Cytotoxicity: Cytotoxicity Assessment for CPHEA's Radioactive Iodide Uptake (RAIU) Assay for Sodium/Iodide Symporter (NIS) Inhibition, Stoker and Laws Labs (AID 2283897).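 On AC50: active means loss of ATP signal versus DMSO meaning cytotoxicity.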 In short, it runs like this:
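CellTiter-Glo ATP luminescence gauged viability in HEK293T cells expressing human NIS after 2 h chemical exposure. Concentrations ran 0.001–100 uM in 0.5% DMSO; DMSO served as baseline for the loss-of-signal fit.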

For assay [3], the target named is PGR (gene 5241) (UniProt P06401). Kind of assay: TOX21_PR_BLA_Followup_Antagonist_ratio: Tox21 HEK293 Progesterone Receptor (PR) Antagonism Beta-lactamase Follow-Up Assay, Ratio (AID 2283934). In short, it runs like this:
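HEK293T PR-UAS-bla, 2% CS-FBS; 6 hr plating, then cpd + R5020 (1 nM final), 16 hr 37C/5% CO2. B/G FRET substrate 2 h RT. Ratio ch2/ch1 vs DMSO; CellTiter-Glo viability multiplexed, autofluorescence checked.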

Assay [4] can be described thus: TOX21_PR_BLA_Followup_Agonist_viability: Viability Assessment in the Tox21 HEK293 Progesterone Receptor (PR) Agonism Beta-lactamase Follow-Up Assay (AID 2283935).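 Further: signal loss means lower viability so actives are cytotoxic.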 In short, it runs like this:
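HEK293T PR-UAS-bla, 3,000 cells/well, 2% CS-FBS; 6 hr pre-incubation; cpd in DMSO, 16 hr 37C; LiveBLAzer 2 hr RT, then CellTiter-Glo 30 min RT, luminescence. Decrease = lost viability.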

Assay [5] in a line: TOX21_PR_BLA_Followup_Antagonist_viability: Viability Assessment in the Tox21 HEK293 Progesterone Receptor (PR) Antagonism Beta-lactamase Follow-Up Assay (AID 2283936).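 Further: hits lower the luminescence signal meaning cytotoxicity.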 In short, it runs like this:
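PR-UAS-bla HEK293T cells (3,000/well, 2% charcoal-stripped FBS) given compound plus R5020 agonist, 16 h at 37C. CellTiter-Glo added after bla read, 30 min at room temperature; luminescence loss indicates cytotoxicity.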

Assay [6] has as its target PGR (gene 5241) (UniProt P06401). Put plainly: TOX21_PR_LUC_Followup_Antagonist: Tox21 HEK293 Progesterone Receptor (PR) Antagonism Luciferase Follow-Up Assay (AID 2283938).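 Further: curve fitted upward as signal gain over DMSO baseline despite antagonist label.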 In short, it runs like this: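 HEK293-PR-A-luc cells were precultured 5 days in medium with 10% charcoal-stripped FBS, seeded 3,000/well, then exposed to compounds in DMSO for 16 h at 37C. Luciferase was read by ONE-Glo luminescence after 30 min at room temperature.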

The target is the same in assay [7]. Kind of assay: TOX21_PR_LUC_Followup_Agonist: Tox21 HEK293 Progesterone Receptor (PR) Agonism Luciferase Follow-Up Assay (AID 2283937; active means hit-call score of the fitted dose curve at least 0.9, where 1 is the maximum; inactive means score below 0.9). In short, it runs like this: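 Cells: HEK293-PR-A-luc, 3,000/well, 10% charcoal-stripped FBS assay medium. Compound added after 5 h; 16 h, 37C, 0% CO2. ONE-Glo luciferase, luminescence. Positive fit vs DMSO.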
Assay [8] has as its target Thyroid hormone receptor alpha (Rattus norvegicus) + Thyroid hormone receptor beta (Rattus norvegicus) (UniProt P18113+P63059). Put plainly: TOX21_TR_LUC_GH3_Agonist_Followup: Tox21 GH3 Thyroid Hormone Receptor Agonism Luciferase Follow-Up Assay (AID 2283939). In short, it runs like this: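 Rat GH3 cells (1,500/well) in serum-free assay medium, treated with 15-point series, 92 uM to 5 nM final, for 24 h at 37C. Luciferase via ONE-Glo luminescence; gain of signal fitted against DMSO, T3 positive control.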

The nature of assay [9]: CEETOX_H295R_11DCORT_noMTC: CeeTox H295R High-throughput Steroidogenesis Assay for 11-Deoxycortisol (11DCORT), maximum tolerated concentration (MTC) filtered results only (AID 2283911; active means hit-call score of the fitted dose curve at least 0.9, where 1 is the maximum; inactive means score below 0.9). Particulars: actives raise or lower the signal. In short, it runs like this: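 HPLC-MS/MS read-out of 11-deoxycortisol after MTBE extraction of H295R medium. Cells: forskolin 10 uM pre-stimulation 48 h, chemical 48 h, 0.1% DMSO final. Bidirectional fit vs DMSO baseline; no MTC filtering.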

Assay [10] in a line: CEETOX_H295R_OHPREG_noMTC: CeeTox H295R High-throughput Steroidogenesis Assay for OH-Pregnenolone (OHPREG), maximum tolerated concentration (MTC) filtered results only (AID 2283912; active means hit-call score of the fitted dose curve at least 0.9, where 1 is the maximum; inactive means score below 0.9). The note with it: actives raise or lower the signal. In short, it runs like this: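 H295R human adrenal cells, forskolin-prestimulated (10 uM, 48 h), then exposed to test chemical in 0.1% DMSO for 48 h. 17alpha-hydroxypregnenolone in medium measured by HPLC-MS/MS after MTBE extraction; bidirectional fit versus DMSO, concentrations not MTC-filtered.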

Assay [11] is described as follows: CEETOX_H295R_OHPROG_noMTC: CeeTox H295R High-throughput Steroidogenesis Assay for OH-Progesterone (OHPROG), maximum tolerated concentration (MTC) filtered results only (AID 2283914; active means hit-call score of the fitted dose curve at least 0.9, where 1 is the maximum; inactive means score below 0.9). The note with it: actives raise or lower the signal. In short, it runs like this: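 H295R human adrenal cells prestimulated 48 h with 10 uM forskolin, then exposed 48 h to test chemical (0.1% DMSO final). Medium 17alpha-hydroxyprogesterone extracted with MTBE, quantified by HPLC-MS/MS; bidirectional fit versus DMSO, concentrations not MTC-filtered.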

Assay [12] is described as follows: CEETOX_H295R_CORTISOL_noMTC: CeeTox H295R High-throughput Steroidogenesis Assay for Cortisol, maximum tolerated concentration (MTC) filtered results only (AID 2283916; active means hit-call score of the fitted dose curve at least 0.9, where 1 is the maximum; inactive means score below 0.9). Particulars: actives raise or lower the signal. In short, it runs like this: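 H295R adrenal cells were pre-stimulated 48 h with 10 uM forskolin, then exposed 48 h to test chemical in 0.1% DMSO. Medium cortisol was measured by MTBE extraction and HPLC-MS/MS; bidirectional fit versus DMSO, concentrations not MTC-filtered.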

A short description of assay [13]: CEETOX_H295R_CORTIC_noMTC: CeeTox H295R High-throughput Steroidogenesis Assay for Corticosterone (CORTIC), maximum tolerated concentration (MTC) filtered results only (AID 2283917; active means hit-call score of the fitted dose curve at least 0.9, where 1 is the maximum; inactive means score below 0.9). Particulars: actives raise or lower the signal. In short, it runs like this:
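H295R, 10 uM forskolin prestim 48 h → test chem (0.1% DMSO final) 48 h → media MTBE extraction → HPLC-MS/MS corticosterone. Bidirectional fit vs DMSO baseline; no MTT-based MTC filtering.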

Assay [14] in a line: CEETOX_H295R_DOC_noMTC: CeeTox H295R High-throughput Steroidogenesis Assay for DOC, maximum tolerated concentration (MTC) filtered results only (AID 2283918; active means hit-call score of the fitted dose curve at least 0.9, where 1 is the maximum; inactive means score below 0.9). The note with it: actives raise or lower the signal. In short, it runs like this: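 H295R cells prestimulated 48 h with 10 uM forskolin, then exposed 48 h to test chemical (0.1% DMSO final). Medium 11-deoxycorticosterone extracted with MTBE, quantified by HPLC-MS/MS; bidirectional fit versus DMSO, concentrations not MTC-filtered.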

The nature of assay [15]: CEETOX_H295R_PROG_noMTC: CeeTox H295R High-throughput Steroidogenesis Assay for Progesterone (PROG), maximum tolerated concentration (MTC) filtered results only (AID 2283920; active means hit-call score of the fitted dose curve at least 0.9, where 1 is the maximum; inactive means score below 0.9). The note with it: actives raise or lower the signal. In short, it runs like this:
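H295R human adrenal cells were prestimulated 48 h with 10 uM forskolin, then exposed 48 h to test chemical (0.1% DMSO final). Progesterone in medium was quantified by HPLC-MS/MS; bidirectional fitting versus DMSO, concentrations not MTC-filtered.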

The nature of assay [16]: CEETOX_H295R_ESTRADIOL_noMTC: CeeTox H295R High-throughput Steroidogenesis Assay for Estradiol, maximum tolerated concentration (MTC) filtered results only (AID 2283919; active means hit-call score of the fitted dose curve at least 0.9, where 1 is the maximum; inactive means score below 0.9). Particulars: actives raise or lower the signal. In short, it runs like this: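 H295R human adrenal cells pre-stimulated 48 h with 10 uM forskolin, then exposed 48 h to chemical (0.1% DMSO final). Estradiol in medium measured by HPLC-MS/MS after MTBE extraction and dansyl derivatization; bidirectional fit versus DMSO, concentrations not MTT-filtered.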

Assay [17] is described as follows: CEETOX_H295R_ESTRONE_noMTC: CeeTox H295R High-throughput Steroidogenesis Assay for Estrone, maximum tolerated concentration (MTC) filtered results only (AID 2283921; active means hit-call score of the fitted dose curve at least 0.9, where 1 is the maximum; inactive means score below 0.9). The note with it: actives raise or lower the signal. In short, it runs like this:
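H295R cells prestimulated 48 h with 10 uM forskolin, then exposed 48 h to chemical in 0.1% DMSO; medium estrone measured by HPLC-MS/MS after MTBE extraction and dansyl derivatization, fitted bidirectionally versus DMSO without MTT-based MTC filtering.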

Inconclusive results are not listed. The source made the active and inactive calls. How the source made its calls, unless noted: active means hit-call score of the fitted dose curve at least 0.9, where 1 is the maximum; inconclusive means response in the unintended direction; inactive means score below 0.9.

PGR (gene 5241), sequence (P06401 whole entry, looked up): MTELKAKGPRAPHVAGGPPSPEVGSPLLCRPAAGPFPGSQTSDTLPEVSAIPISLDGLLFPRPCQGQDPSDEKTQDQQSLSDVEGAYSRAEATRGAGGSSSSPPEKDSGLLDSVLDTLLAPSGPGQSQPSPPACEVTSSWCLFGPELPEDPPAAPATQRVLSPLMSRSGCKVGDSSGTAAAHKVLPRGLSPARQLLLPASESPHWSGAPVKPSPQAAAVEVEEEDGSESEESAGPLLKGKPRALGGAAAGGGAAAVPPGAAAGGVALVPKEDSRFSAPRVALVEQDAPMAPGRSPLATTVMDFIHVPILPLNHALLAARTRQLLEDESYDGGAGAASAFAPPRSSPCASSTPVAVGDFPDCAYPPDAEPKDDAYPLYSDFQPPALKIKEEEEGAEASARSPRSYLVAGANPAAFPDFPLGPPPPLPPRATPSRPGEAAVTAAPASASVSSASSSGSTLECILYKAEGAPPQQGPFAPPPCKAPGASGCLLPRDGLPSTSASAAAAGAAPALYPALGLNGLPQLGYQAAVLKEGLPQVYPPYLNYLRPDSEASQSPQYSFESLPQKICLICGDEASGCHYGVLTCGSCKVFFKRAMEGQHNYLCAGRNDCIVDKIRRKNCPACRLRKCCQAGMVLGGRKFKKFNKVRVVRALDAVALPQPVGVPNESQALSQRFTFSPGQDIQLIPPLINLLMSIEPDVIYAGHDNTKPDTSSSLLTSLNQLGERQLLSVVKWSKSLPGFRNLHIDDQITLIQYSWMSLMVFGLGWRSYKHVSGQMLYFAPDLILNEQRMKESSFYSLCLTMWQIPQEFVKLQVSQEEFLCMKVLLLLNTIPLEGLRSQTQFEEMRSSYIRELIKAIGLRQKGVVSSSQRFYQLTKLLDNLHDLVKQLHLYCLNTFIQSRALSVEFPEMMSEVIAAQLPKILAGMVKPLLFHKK
Thyroid hormone receptor alpha (Rattus norvegicus) + Thyroid hormone receptor beta (Rattus norvegicus), sequence (P63059 whole entry, looked up): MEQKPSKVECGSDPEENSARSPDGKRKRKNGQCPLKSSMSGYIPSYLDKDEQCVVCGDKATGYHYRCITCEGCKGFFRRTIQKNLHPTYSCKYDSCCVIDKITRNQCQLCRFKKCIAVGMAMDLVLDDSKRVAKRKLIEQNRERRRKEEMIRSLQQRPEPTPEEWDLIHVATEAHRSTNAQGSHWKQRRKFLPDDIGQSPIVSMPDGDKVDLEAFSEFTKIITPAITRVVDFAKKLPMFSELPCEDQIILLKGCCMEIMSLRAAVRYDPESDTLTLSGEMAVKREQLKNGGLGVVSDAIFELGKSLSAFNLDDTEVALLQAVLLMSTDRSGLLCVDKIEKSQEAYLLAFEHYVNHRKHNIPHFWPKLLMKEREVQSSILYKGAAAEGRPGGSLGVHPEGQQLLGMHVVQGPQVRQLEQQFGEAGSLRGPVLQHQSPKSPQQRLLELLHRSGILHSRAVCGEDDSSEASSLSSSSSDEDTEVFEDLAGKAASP
Thyroid hormone receptor alpha (Rattus norvegicus) + Thyroid hormone receptor beta (Rattus norvegicus), sequence (P18113 whole entry, looked up): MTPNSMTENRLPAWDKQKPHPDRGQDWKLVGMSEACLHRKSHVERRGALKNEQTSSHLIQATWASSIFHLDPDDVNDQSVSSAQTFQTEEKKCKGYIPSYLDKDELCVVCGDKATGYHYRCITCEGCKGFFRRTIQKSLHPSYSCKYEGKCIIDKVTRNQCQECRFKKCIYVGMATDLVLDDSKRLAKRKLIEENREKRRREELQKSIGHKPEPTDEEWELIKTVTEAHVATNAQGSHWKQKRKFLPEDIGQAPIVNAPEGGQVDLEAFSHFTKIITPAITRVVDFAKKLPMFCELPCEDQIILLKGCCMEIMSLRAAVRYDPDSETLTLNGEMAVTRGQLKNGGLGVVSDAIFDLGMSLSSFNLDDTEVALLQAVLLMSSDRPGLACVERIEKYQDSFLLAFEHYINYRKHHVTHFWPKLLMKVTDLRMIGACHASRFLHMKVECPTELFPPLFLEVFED

Regarding `CCOP(=S)(OCC)SCSCC`, the result in assay [1] and in assay [2] was inactive.

For `O=S1(=O)OCC2C(CO1)C1(Cl)C(Cl)=C(Cl)C2(Cl)C1(Cl)Cl` (stereo unspecified), the result in [2], in assay [4] and in assay [5] was inactive. Also, the AC50 (usually the midpoint of the concentration-response curve, whichever way the signal moves) in the assay with PGR (gene 5241) [3] was 24.2 µM (active); in the assay with PGR (gene 5241) [6], 27.1 µM (active).

Consider `O=[N+]([O-])c1ccc(Cl)c(Cl)c1`, for which the result in assay [2] was inactive.

Regarding `CO/N=C(/C(=O)OC)c1ccccc1COc1ccccc1C`, the AC50 is 7.83 µM (active) in assay [1], 37.1 µM (active) with PGR (gene 5241) [3] and 31.5 µM (active) in the assay with PGR (gene 5241) [6]. In addition, the outcome (in assay [2]; in [4]; in assay [5]; with PGR (gene 5241) [7]) was inactive.

Take `CCOP(=S)(OCC)SCSc1ccc(Cl)cc1`: the concentration at half-maximal activity (AC50) with PGR (gene 5241) [3] is 9.94 µM (active); with PGR (gene 5241) [6], 20.4 µM (active). Moreover, the compound was called inactive in [4] and in assay [5].

Take `CC(Cc1ccc(OCC(=O)O)cc1)NCC(O)c1csc(C(F)(F)F)n1` (stereo unspecified): the outcome in assay [8] was inactive.

`ClC1=C(Cl)C2(Cl)C3C(Cl)C(Cl)CC3C1(Cl)C2(Cl)Cl` (stereo unspecified): in assay [1], the result was inactive. In addition, in assay [2], the half-maximal activity concentration (AC50) is 9.92 µM (active).

For `CCC1(c2ccccc2)C(=O)N=C(O)NC1=O` (stereo unspecified), the result in assay [8] was inactive.

`CC(C)(C)N(NC(=O)c1ccc(Cl)cc1)C(=O)c1ccccc1`: the result in assay [1] and in [2] was inactive.

`O=P(OCC(Br)CBr)(OCC(Br)CBr)OCC(Br)CBr` (stereo unspecified): the outcome in assay [1] was inactive.

`CCCCC(CC)COP(=O)(Oc1ccccc1)Oc1ccccc1` (stereo unspecified): the result in [1] and in assay [2] was inactive.

As to `COC(=O)C(F)(F)C(F)(F)OC(F)(C(F)(F)F)C(F)(F)OC(F)=C(F)F` (stereo unspecified), in [1], the result was inactive.

For the compound `CCOC(=O)c1ccccc1C(=O)OCC`, the result in assay [9], in assay [10], in assay [11], in assay [12], in assay [13] and in assay [14] was inactive. Moreover, the compound was called inactive in [15].

Consider `CCOc1ccc(C(C)(C)COCc2cccc(Oc3ccccc3)c2)cc1`, for which the AC50 was 13.1 µM (active) in [9] and 13.2 µM (active) in assay [11]. The compound was called inactive in assay [10], in [12], in assay [13], in assay [14], in assay [16] and in assay [15]. In assay [17], the compound was classed as inactive.

On to `CC(C)(C)c1ccc(O)cc1`, for which, in assay [1], the result was inactive.

For the origin of these results see PubChem BioAssay (EPA / NIEHS).
